FLuc modulator – qHTS profiling assay for firefly luciferase inhibitor/activator using purifed enzyme and Km concentrations of substrates (counterscreen for miR-21 project) | purified FLuc, Km substrates, luminescence inhibition | Potency, µM (doses to about 57.5 µM), usual class: inhibitors | 360,000 compounds, 6.9% hits | AID 588342, 2011; also: nearly all actives have a fitted effect of over 55% in size
Target sequence (P08659 whole entry, looked up): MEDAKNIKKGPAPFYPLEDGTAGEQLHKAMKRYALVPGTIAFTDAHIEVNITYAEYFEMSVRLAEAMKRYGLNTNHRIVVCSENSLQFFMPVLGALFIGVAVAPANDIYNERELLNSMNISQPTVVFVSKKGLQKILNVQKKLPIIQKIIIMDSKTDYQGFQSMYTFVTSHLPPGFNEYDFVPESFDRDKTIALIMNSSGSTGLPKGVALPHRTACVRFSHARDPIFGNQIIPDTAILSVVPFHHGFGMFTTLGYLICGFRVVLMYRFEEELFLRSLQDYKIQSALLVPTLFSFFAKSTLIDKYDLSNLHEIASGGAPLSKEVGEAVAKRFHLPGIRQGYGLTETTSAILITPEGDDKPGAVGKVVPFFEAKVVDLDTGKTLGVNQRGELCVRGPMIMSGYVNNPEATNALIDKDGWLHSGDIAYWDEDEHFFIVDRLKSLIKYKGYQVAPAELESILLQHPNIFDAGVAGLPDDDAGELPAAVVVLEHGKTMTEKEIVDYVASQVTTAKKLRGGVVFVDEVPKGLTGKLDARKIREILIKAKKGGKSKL
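Purified P. pyralis luciferase, 10 nM final, with Km-level 10 uM D-luciferin and 10 uM ATP in 50 mM Tris acetate pH 7.5, 10 mM Mg acetate, 0.01% Tween-20, 0.05% BSA; 6-point qHTS titration about 60 µM downward; luminescence read.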
ELG1 genotox – qHTS screen for small molecules that induce genotoxicity in human embryonic kidney (HEK293T) cells expressing luciferase-tagged ELG1; HEK293T ELG1-luciferase reporter, luminescence, 16 h; Potency, µM (titrated, usually from 46 µM), usual class: activators; 330,000 compounds, 1.3% hits; AID 504466, 2011; also: nearly all actives have a fitted effect of over 60% in size
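DMSO vehicle served as control against compound-treated ELG1-luciferase HEK293T cells; exposure lasted 16 hr at 37 °C and 5% CO2, followed by ONE-Glo luminescence detection after 30 min.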
SMN2 splice enh – qHTS Assay for Enhancers of SMN2 Splice Variant Expression | HEK293 SMN2-luciferase splicing reporter, luminescence, 30-36 h | Potency, µM (top dose mostly 46.1 µM), hits mostly activators | 210,000 compounds, 2.8% hits | AID 1458, 2008; also: nearly all actives have a fitted effect of over 55% in size
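qHTS luciferase splicing reporter: luminescence rises when SMN2 exon 7 is included in transfected HEK293 cells. Compound exposure lasted 30-36 h at 37C, with 4.5 mM final sodium butyrate as control, followed by a ONE-Glo read.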
ELG1 DNA repair – qHTS screen for small molecules that inhibit ELG1-dependent DNA repair in human embryonic kidney (HEK293T) cells expressing luciferase-tagged ELG1. HEK293T ELG1-luciferase reporter, luminescence, 16 h; DNA damage induced by 5-fluorouridine. Potency, µM (titrated, usually from 46.1 µM), most hits filed as inhibitors. 330,000 compounds, 2.3% hits; also: nearly all actives have a fitted effect of over 55% in size
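In this reporter screen, reduction of luminescence relative to DMSO vehicle indicated activity. Compounds and 5-fluorouridine were added together to 2,000 cells per well, incubated for 16 hr at 37 °C, then developed with ONE-Glo.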
Rab9 promoter act – qHTS Assay for Rab9 Promoter Activators. Huh7 Rab9 promoter-luciferase reporter, luminescence, 24 h. Potency, µM (series often up to 9.22 µM), usual class: activators. 320,000 compounds, 2.8% hits. AID 485297, 2010; also: nearly all actives have a fitted effect of over 60% in size
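Promoter activation is measured as luciferase luminescence in Huh7 cells stably transfected with a Rab9 promoter–luciferase construct, following 24 h compound exposure at 37 °C and 10 min reagent incubation at ambient temperature.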
NPC1 prom act – qHTS Assay for NPC1 Promoter Activators. Huh7 NPC1 promoter luciferase reporter, 24 h. Potency, µM (highest dose often 9.22 µM), hits mostly activators. 320,000 compounds, 2.4% hits. AID 485313, 2010; also: nearly all actives have a fitted effect of over 60% in size
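Stable NPC1-promoter luciferase Huh7 line; cpd (DMSO) 24 h, 37 °C, 5% CO2; Amplite luciferase reagent 10 min RT; luminescence readout. qHTS format.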
Of the large screens only hits and unclear results are named; the others gave an inactive call. Shown are actives, neighbours in structure and some others; about 9.2% of the full set was active somewhere. Calls follow the shape of the dose curve; as a rule, active = well fitted curve in the direction sought with a large enough effect; inconclusive = small, poorly fitted or top-dose-only effect, or another doubt; inactive = no such curve, though single readings can be large; an effect the other way counts as inactive or inconclusive.

O=C(Cc1nnc(NC(=O)Nc2ccc(Cl)cc2)s1)NCc1ccccc1	none
CC(=O)c1ccc(NC(=O)C(NC(=O)c2ccccc2)=C(C)C)cc1	none
S=C(Nc1ccc(Cl)c(Cl)c1)NC1CCCCC1	FLuc modulator inconclusive, SMN2 splice enh inconclusive, ELG1 DNA repair inconclusive
Cc1ccc(NC2=C/C(=N\S(=O)(=O)c3cccs3)c3ccccc3C2=O)c(C)c1	FLuc modulator inconclusive, ELG1 DNA repair inconclusive, Rab9 promoter act inconclusive, NPC1 prom act inconclusive
COc1cc(NC(=O)c2cccc(NC3=NC4CS(=O)(=O)CC4S3)c2)cc(OC)c1OC (stereo not given)	none (no result: SMN2 splice enh)
COc1ccc(OC)c(NC(=O)c2cc3cc(C)ccc3n2C)c1	none (no result: ELG1 genotox, SMN2 splice enh, ELG1 DNA repair, Rab9 promoter act, NPC1 prom act)
O=C(COC(=O)Cc1ccc(S(=O)(=O)N2CCOCC2)s1)Nc1ccccc1	none (no result: FLuc modulator, SMN2 splice enh, Rab9 promoter act, NPC1 prom act)
COc1ccccc1/C=C/C=N/NC(=O)c1ccco1	FLuc modulator 17µM, ELG1 genotox inconclusive, ELG1 DNA repair inconclusive, Rab9 promoter act inconclusive, NPC1 prom act inconclusive (no result: SMN2 splice enh)
Cc1c(NC(=S)N/N=C/c2cc([N+](=O)[O-])ccc2O)c(=O)n(-c2ccccc2)n1C	FLuc modulator 27µM, ELG1 DNA repair inconclusive (no result: SMN2 splice enh)
COc1ccc(N2CCN(C(=O)c3cc(-c4cc(OC)ccc4OC)nc4ccccc34)CC2)cc1	ELG1 DNA repair 7.3µM (no result: SMN2 splice enh)
COc1ccc(C2C(=O)N(C3CCCCC3)CC(=O)N2CCC2=CCCCC2)cc1 (stereo not given)	none (no result: ELG1 genotox, SMN2 splice enh, ELG1 DNA repair, Rab9 promoter act, NPC1 prom act)
CCN(CC(=O)Nc1ccc(NC(C)=O)cc1)C(=O)c1cn(-c2ccccc2)nc1-c1cccs1	FLuc modulator 21µM, ELG1 DNA repair inconclusive (no result: SMN2 splice enh)
CCc1ccc(NC(=O)c2ccc(F)c(S(=O)(=O)N3CCC4(CC3)OCCO4)c2)cc1	none (no result: ELG1 genotox, SMN2 splice enh, ELG1 DNA repair, Rab9 promoter act, NPC1 prom act)
COc1ccccc1CNC(=O)COc1ccc(C)cc1	NPC1 prom act 3.2µM (no result: SMN2 splice enh)
COc1cc(/C=C2\CCc3ccccc3C2=O)cc(OC)c1OC	FLuc modulator inconclusive, ELG1 DNA repair inconclusive
Cn1cnc2cc(OC(=O)c3ccccc3)ccc21	FLuc modulator 19µM
O=C(Nc1ccc([N+](=O)[O-])cc1)c1cc2ccccc2nc1Cl	ELG1 DNA repair 18µM (no result: SMN2 splice enh)
O=C(N/N=C/c1cccc([N+](=O)[O-])c1)c1cccc2cc[nH]c12	none
CC(C)CCN1C(=O)c2ccccc2CC1(C)C(=O)NC1CCCCC1 (stereo not given)	none (no result: ELG1 genotox, ELG1 DNA repair, Rab9 promoter act, NPC1 prom act)
Cc1ccc(C(=O)c2ccccc2C(=O)OCC(=O)NCC2CCCO2)cc1 (stereo not given)	none
COC(=O)C1CCN(C2CC(=O)N(c3cc(C)cc(C)c3)C2=O)CC1 (stereo not given)	none
COc1cc(SC)ccc1C(=O)Nc1ccccc1	FLuc modulator 6.7µM, ELG1 genotox inconclusive, SMN2 splice enh inconclusive, ELG1 DNA repair inconclusive
O=C(CSc1nccn1-c1ncc(C(F)(F)F)cc1Cl)c1ccc(Cl)cc1	FLuc modulator inconclusive, ELG1 DNA repair inconclusive, Rab9 promoter act 3.5µM, NPC1 prom act 4µM
CCCCc1c(C)nc2ccc(Br)cc2c1SCCC#N	ELG1 DNA repair 18.4µM
COC(=O)c1cc(/C=C/c2ccccc2)[nH]n1	FLuc modulator 17µM, ELG1 DNA repair inconclusive, Rab9 promoter act inconclusive, NPC1 prom act inconclusive (no result: SMN2 splice enh)
Cc1nc2ccc(NC(=O)c3cccc(S(=O)(=O)N(C)c4ccccc4)c3)cc2s1	ELG1 DNA repair 18µM
CN1/C(=C\C(=O)c2cccc([N+](=O)[O-])c2)Sc2ccccc21	FLuc modulator 1.3µM, ELG1 genotox 9.2µM, ELG1 DNA repair inconclusive, Rab9 promoter act 2µM, NPC1 prom act 1.3µM (no result: SMN2 splice enh)
Cc1cc(C(=O)CCC(=O)NCC2COc3ccccc3O2)c(C)s1 (stereo not given)	none (no result: SMN2 splice enh)
CN1C(=O)C(CC(=O)O)S/C1=N\N=C\c1ccc(O)cc1O (stereo not given)	FLuc modulator 15µM (no result: SMN2 splice enh)
O=C(NNC(=O)C1CCCCC1)C(=O)NC1CCCCC1	none (no result: SMN2 splice enh)
O=C(Nc1ccc(S(=O)(=O)Nc2ncccn2)cc1)c1ccccc1Br	none (no result: SMN2 splice enh)
Cc1ccc(NC(=S)NNC(=O)c2ccccc2O)c(C)c1	FLuc modulator inconclusive, ELG1 DNA repair inconclusive (no result: SMN2 splice enh)
O=C(Nc1cccc(C(=O)O)c1)/C(=C\c1ccccc1)NC(=O)c1cccc2ccccc12	FLuc modulator 21µM (no result: SMN2 splice enh)
CCN(CC)C(=O)Oc1ccc2c(c1)O/C(=C\c1ccco1)C2=O	FLuc modulator 3µM, ELG1 DNA repair inconclusive, Rab9 promoter act inconclusive, NPC1 prom act inconclusive (no result: SMN2 splice enh)
Cc1cc(NC(=O)Nc2ccc3c(ccn3C)c2)sn1	SMN2 splice enh inconclusive, Rab9 promoter act 6.5µM, NPC1 prom act 7.3µM (no result: FLuc modulator, ELG1 genotox, ELG1 DNA repair)
CCOC(=O)c1noc2ncn(CC(=O)Nc3ccc(OC)c(Cl)c3)c(=O)c12	none (no result: ELG1 genotox, SMN2 splice enh, ELG1 DNA repair, Rab9 promoter act, NPC1 prom act)
O=C(Cc1csc(NC(=O)Nc2ccc(Cl)cc2)n1)NCc1ccccn1	FLuc modulator 1.1µM, ELG1 DNA repair inconclusive, Rab9 promoter act inconclusive, NPC1 prom act inconclusive (no result: SMN2 splice enh)
CCCCCC(=O)Nc1ccc(N2CCN(CC)CC2)c(Cl)c1	FLuc modulator inconclusive, ELG1 genotox 18µM, SMN2 splice enh inconclusive, ELG1 DNA repair inconclusive, NPC1 prom act inconclusive
CC1CCN(C(=O)c2cc(-c3ccco3)on2)CC1	FLuc modulator 13µM, ELG1 genotox 16µM, ELG1 DNA repair inconclusive, Rab9 promoter act 2.8µM, NPC1 prom act 1.8µM (no result: SMN2 splice enh)

From PubChem
